KB-V1 cytotox – kills drug-selected multidrug resistant KB-V1 cells. Potency, µM (highest dose often 46.1 µM), actives largely listed as cytotoxic. AID 1347076. KB-V1 MDR cells viability, CellTiter-Glo, 72 h. hit rate 3.4% among 400,000; also: nearly all actives have a fitted effect of over 60% in size
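Luminescent ATP read-out (CellTiter-Glo, 10 min) measures survival of drug-selected KB-V1 MDR cells after 72 h, 37 degrees C compound exposure. Medium: phenol-red-free DMEM, 10% FBS. Values from fitted concentration-response curves.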
KB-3-1 cytotox – KB-3-1 parental cell cytotoxicity | AID 1347075 | KB-3-1 viability, CellTiter-Glo ATP luminescence, 72 h | Potency, µM (series often up to 46.1 µM), usual class: cytotoxic | hit rate 1.4% among 400,000; also: nearly all actives have a fitted effect of over 60% in size
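Cells are dispensed, compounds pinned in, plates held at 37 °C for 72 h, then CellTiter-Glo is added and luminescence read after 10 minutes. Cell line: parental KB-3-1 in phenol-red-free DMEM, 10% FBS.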
hERG WT inh – blocks the wildtype human KCNH2 potassium channel; Q12809; activity change, % at 1.84 µM; AID 720551; U2OS, BacMam KCNH2, thallium flux FluxOr; stronger effect = lower value; hit rate 0.37% among 340,000;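 active = maximum activity change below -70%; inconclusive = maximum activity change between -70% and -50%; inactive = maximum activity change above -50%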
Target sequence (Q12809 whole entry, looked up): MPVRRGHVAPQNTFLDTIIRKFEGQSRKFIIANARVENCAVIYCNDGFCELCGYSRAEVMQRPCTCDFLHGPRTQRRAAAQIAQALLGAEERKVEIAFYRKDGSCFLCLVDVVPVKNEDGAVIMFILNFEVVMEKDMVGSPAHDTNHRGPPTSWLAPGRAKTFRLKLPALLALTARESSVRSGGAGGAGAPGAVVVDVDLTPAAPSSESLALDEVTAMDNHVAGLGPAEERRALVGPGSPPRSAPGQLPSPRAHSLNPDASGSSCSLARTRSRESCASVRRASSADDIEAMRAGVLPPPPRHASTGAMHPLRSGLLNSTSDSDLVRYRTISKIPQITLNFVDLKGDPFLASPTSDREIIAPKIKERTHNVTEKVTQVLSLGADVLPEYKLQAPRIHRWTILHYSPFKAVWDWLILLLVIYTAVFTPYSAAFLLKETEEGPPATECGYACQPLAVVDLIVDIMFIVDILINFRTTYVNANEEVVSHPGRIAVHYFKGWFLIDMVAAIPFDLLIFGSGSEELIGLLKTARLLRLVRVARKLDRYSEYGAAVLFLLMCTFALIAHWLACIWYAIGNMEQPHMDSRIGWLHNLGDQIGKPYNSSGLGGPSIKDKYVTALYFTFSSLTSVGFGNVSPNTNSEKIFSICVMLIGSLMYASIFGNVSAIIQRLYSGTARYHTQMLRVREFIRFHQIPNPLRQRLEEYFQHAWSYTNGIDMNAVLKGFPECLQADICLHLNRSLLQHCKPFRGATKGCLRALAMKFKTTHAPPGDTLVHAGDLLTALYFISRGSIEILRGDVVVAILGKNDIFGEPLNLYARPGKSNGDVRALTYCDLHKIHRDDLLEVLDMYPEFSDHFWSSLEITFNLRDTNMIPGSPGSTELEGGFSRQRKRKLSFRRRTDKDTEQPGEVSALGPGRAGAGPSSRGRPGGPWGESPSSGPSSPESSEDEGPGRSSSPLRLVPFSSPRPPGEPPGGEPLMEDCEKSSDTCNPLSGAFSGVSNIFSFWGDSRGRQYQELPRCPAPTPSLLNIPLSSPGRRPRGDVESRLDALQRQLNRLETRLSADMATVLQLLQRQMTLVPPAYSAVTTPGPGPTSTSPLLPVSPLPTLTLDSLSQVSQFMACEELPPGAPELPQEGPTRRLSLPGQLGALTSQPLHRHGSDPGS
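U2OS cells were transduced with wild-type KCNH2 virus (2.03 x 10^8 / mL) for 4 h at room temperature, then cultured overnight at 37 C. Thallium flux was read with FluxOr dye. Rate constants were normalized to DMSO controls.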
MCF10A rereplic – DNA re-replication induction in MCF 10a cells; MCF 10A DNA re-replication, Hoechst nuclear intensity, 48 h; Potency, µM (titrated, usually from 46.1 µM), usual class: activators; hit rate 2.9% among 350,000; also: nearly all actives have a fitted effect of over 50% in size
SW480 rerep – induces DNA re-replication in SW480 colon adenocarcinoma cells. SW480 DNA re-replication, Hoechst DNA content imaging, 48 h. Potency, µM (top dose mostly 46.1 µM), actives largely listed as activators. hit rate 1.8% among 340,000; also: nearly all actives have a fitted effect of over 55% in size
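Image-based read-out: total Hoechst fluorescence of nuclei (405 nm excitation, 500-530 nm emission), with hits raising the fraction of high-intensity nuclei. SW480 colon cells incubated 48 hr with compounds at 37 C.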
KCNH2 3.1 inh – inhibitors of human KCNH2 3.1 potassium channel isoform. activity change, % (tested at about 1.8 µM). hit rate 0.95% among 340,000. U2OS KCNH2 3.1, thallium flux FluxOr; stronger effect = lower value;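 active = maximum activity change below -70%; inconclusive = maximum activity change from -70% to -50%; inactive = maximum activity change above -50%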;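 also: thallium influx rate constant from kinetic fluorescence after stimulation buffer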
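Steps: virus added to U2OS suspension (4 h, RT, dark); medium with 10% FBS added, cells plated, 37 C overnight; FluxOr/Red40 loading buffer 45 min RT; stimulation buffer, 2 min kinetic read; rate constant normalized.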
Each line names hits and unclear results; the compound was inactive in the other large screens; ! = not confirmed by another sample. An excerpt weighted towards active compounds, which were near 7.6% of everything screened. Unless noted, calls follow the shape of the dose curve; as a rule, active = well fitted curve in the direction sought with a large enough effect; inconclusive = small, poorly fitted or top-dose-only effect, or another doubt; inactive = no such curve, though single readings can be large; an effect the other way counts as inactive or inconclusive.

Cc1ccc(NNC(=O)c2cc(C(C)(C)C)nn2Cc2ccccc2)cc1	KB-3-1 cytotox 12µM, MCF10A rereplic inconclusive
O=C(O)COc1ccc(/C=C/C(=O)c2ccc3ccccc3c2)cc1	KB-3-1 cytotox inconclusive, MCF10A rereplic 18.4µM
Cc1ccc(/C=C2\C(=O)ON=C2c2ccccc2)o1	none
N/N=C1\CCCc2c1[nH]c1ccc([N+](=O)[O-])cc21	KB-V1 cytotox 4.61µM, KB-3-1 cytotox inconclusive, SW480 rerep inconclusive
COc1ccc(-c2oc3cccnc3c2/C=C/c2ccc(OC)c(OC)c2)cc1	MCF10A rereplic inconclusive, SW480 rerep 1.6µM
O=C(Nc1nc2ccccc2[nH]1)c1ccccc1OC(F)F	KB-3-1 cytotox inconclusive
CN1C(=O)/C(=C\c2ccco2)N=C1c1ccc(Cl)cc1Cl	none
Cc1cc(C)c2c(N)c(C(=O)Nc3ccccc3F)sc2n1	MCF10A rereplic 29µM
CCOC(=O)c1c(NC(=O)CSc2nnnn2C)sc(C)c1-c1ccc(C)cc1	KB-V1 cytotox 13µM, KB-3-1 cytotox inconclusive, MCF10A rereplic inconclusive
CCCCCCNCC(=O)N1CCC(Cc2ccccc2)CC1	KCNH2 3.1 inh -101
CCOc1cc2c(cc1OCC)C(c1ccc(C(=O)O)cc1)NCC2 (stereo unspecified)	KB-V1 cytotox inconclusive
Cc1ccc(S(=O)(=O)N2CCN(c3ncnc4sccc34)CC2)cc1C	KB-V1 cytotox 5.2µM, KB-3-1 cytotox inconclusive, MCF10A rereplic inconclusive
O=C(NCc1cccc(F)c1)c1cccc2c1C(=O)c1ccc(N3CCC(Cc4ccccc4)CC3)cc1S2(=O)=O	MCF10A rereplic 12µM
CCOC(=O)c1c(NC(=O)c2ccccc2Cl)sc2c1CCCC2	none (no result: hERG WT inh, MCF10A rereplic, SW480 rerep, KCNH2 3.1 inh)
COc1ccc(/C=N/OC(=O)Nc2ccccc2OC)cc1	KB-V1 cytotox 9.2µM, KB-3-1 cytotox 10µM, MCF10A rereplic 7.3µM, SW480 rerep inconclusive
COc1ccccc1NS(=O)(=O)c1cc(N/C(=N\S(=O)(=O)c2ccccc2)c2ccc(F)cc2)ccc1Cl	KB-V1 cytotox inconclusive, SW480 rerep inconclusive
Fc1ccc([C@@H]2CCNC[C@H]2COc2ccc3c(c2)OCO3)cc1	KB-V1 cytotox 23µM!, KB-3-1 cytotox inconclusive, MCF10A rereplic inconclusive, SW480 rerep inconclusive
Cc1cccc(NC(=O)c2sc3nc4c(c(-c5cccs5)c3c2N)CN(C)CC4)c1	MCF10A rereplic 16µM, SW480 rerep inconclusive
O=C(NCC1CCCO1)c1nn2c(C(F)(F)F)cc(-c3ccc(Br)o3)nc2c1Br (stereo unspecified)	none
C=CC[C@@H](CC(=O)N[C@H](CO)Cc1ccccc1)C(=O)NCCOC(=O)[C@@H](CC=C)CC(=O)OC(C)(C)C	KB-V1 cytotox inconclusive
CN(CC1CCCO1)S(=O)(=O)c1ccc(C(=O)Nc2ccccc2F)cc1 (stereo unspecified)	KB-V1 cytotox inconclusive, MCF10A rereplic inconclusive (no result: KCNH2 3.1 inh)
O=C(N/N=C/c1cc(Br)c(Br)o1)c1ccc2c(c1)OCCO2	KB-V1 cytotox inconclusive, MCF10A rereplic 13µM
CCOc1cc(S(=O)(=O)NCCc2ccc(OC)c(OC)c2)c(OCC)cc1-n1cnnn1	none
COc1ccc(S(=O)(=O)N2CCCCC2)cc1NC(=O)C1CCCC1	none
O=C(CN1CCN(S(=O)(=O)c2ccc(Cl)cc2)CC1)Nc1ccc2c(c1)CCC2	KB-3-1 cytotox inconclusive (no result: KCNH2 3.1 inh)
COc1ccc(/C=C2\Cc3ccccc3C2=O)cc1OC	none
Cc1ccc2nc(NCc3ccccc3)c(C#N)cc2c1	MCF10A rereplic 15µM, SW480 rerep inconclusive
C[C@]12CC[C@@H]3c4ccc(OC(=O)c5ccccc5)cc4CC[C@H]3[C@@H]1CC[C@@H]2O	KB-V1 cytotox 21µM, KB-3-1 cytotox inconclusive, MCF10A rereplic 30µM!
O=C(Nc1ccc(-c2nc3ncccc3o2)cc1)c1ccc(Br)o1	SW480 rerep inconclusive
COc1ccc(-c2oc3ncnc(NCCN4CCOCC4)c3c2-c2ccc(OC)cc2)cc1	KB-V1 cytotox inconclusive, KB-3-1 cytotox inconclusive, MCF10A rereplic inconclusive
CCOC(=O)/C(C#N)=C/c1cc2cc(C)c(C)cc2nc1Cl	none
O=C(CN1C(=O)COc2ccc(S(=O)(=O)N3CCOCC3)cc21)N1CCN(c2cccc(C(F)(F)F)c2)CC1	KB-V1 cytotox inconclusive (no result: hERG WT inh, MCF10A rereplic, SW480 rerep, KCNH2 3.1 inh)
O=C(CN(Cc1ccccc1Cl)C(=O)CNS(=O)(=O)c1ccccc1)NCC1CCCO1 (stereo unspecified)	none
C#CCn1c(S(=O)(=O)Cc2ccc(F)cc2)nc(-c2ccccc2)c1-c1ccccc1	KB-V1 cytotox 5.2µM, KB-3-1 cytotox 16µM, MCF10A rereplic inconclusive, SW480 rerep inconclusive
Cc1cccc(NC(=O)CN2CCC(C(=O)c3ccc4c(c3)OCCO4)CC2)c1	KB-V1 cytotox 11.6µM, KB-3-1 cytotox inconclusive
O=C(CN1C2=NCCCN2c2ccccc21)c1cccc(Br)c1	KB-V1 cytotox inconclusive, KB-3-1 cytotox inconclusive, KCNH2 3.1 inh inconclusive
Cc1ccc(Sc2ccc(/C=C3/C(=O)NN(c4ccccc4)C3=O)o2)cc1	none
O=C(NC(=S)Nc1nc(-c2ccc(Cl)cc2)cs1)c1cccs1	MCF10A rereplic inconclusive
CCOCCCn1c(SCc2nc3ccccc3s2)nc2ccccc2c1=O	KB-V1 cytotox 2.3µM, KB-3-1 cytotox 12µM, MCF10A rereplic inconclusive, SW480 rerep inconclusive
Cc1c(Cl)cccc1NC(=O)Cn1nnc2sc3c(c2c1=O)CCCC3	none (no result: hERG WT inh, MCF10A rereplic, SW480 rerep, KCNH2 3.1 inh)
CS(=O)(=O)c1ccc(C(=O)N2CCN(Cc3ccccc3)CC2)cc1	none
Cc1ccc(C(=O)Nc2cccc3[nH]c(C(F)(F)F)nc23)cc1	KB-V1 cytotox 18µM, KB-3-1 cytotox 16µM, MCF10A rereplic inconclusive
Cc1ccnc(NC(=O)c2cc([N+](=O)[O-])cc([N+](=O)[O-])c2)c1	KCNH2 3.1 inh -88.8
COc1ccc(/C=C/C(=O)c2ccc3c(c2)OCO3)cc1OC	KB-V1 cytotox inconclusive, MCF10A rereplic inconclusive, SW480 rerep inconclusive
O=C(/C(=C(\O)c1ccccc1)c1nc2ccccc2[nH]1)c1ccccc1	KB-V1 cytotox inconclusive, KB-3-1 cytotox inconclusive, MCF10A rereplic inconclusive
CCCCOc1cccc(-c2cc(C(=O)NNC(=S)NCC)c3ccccc3n2)c1	KB-V1 cytotox 20.6µM
CCCC(=O)N(CCc1ccc(OC)cc1)Cc1nc2ccccc2c(=O)[nH]1	KB-V1 cytotox 15µM
Cc1ccc(-c2nc(C#N)c(NCCN3CCCCC3)o2)cc1	KB-V1 cytotox 23µM
CNc1cccnc1C=NNC(N)=S	KB-V1 cytotox inconclusive, KB-3-1 cytotox inconclusive, hERG WT inh inconclusive, SW480 rerep 0.92µM
CCOC(=O)/C(C#N)=C/Nc1cc(C(=O)OCC)cc2c(OC)c(OC)ccc12	MCF10A rereplic 2.6µM, SW480 rerep 23µM
